# Columns and labels:
# Assay in all cases: DAPPL (digital affinity profiling via proximity ligation, sequencing); 10 mM Tris-HCl pH 7.5, 50 mM NaCl, 1 mM DTT, 4% glycerol, room temperature, 30 min; GST-TFs on glutathione beads, 16-mer random dsDNA library, 0.1% formaldehyde crosslink after washing; high values mean tight binding
# FLI1 = biological target: T1, FLI1 (Homo sapiens, UniProt Q01543 1-452); details: protein: recombinant; tags: N-terminal GST; dsDNA, one strand shown
# T1 sequence: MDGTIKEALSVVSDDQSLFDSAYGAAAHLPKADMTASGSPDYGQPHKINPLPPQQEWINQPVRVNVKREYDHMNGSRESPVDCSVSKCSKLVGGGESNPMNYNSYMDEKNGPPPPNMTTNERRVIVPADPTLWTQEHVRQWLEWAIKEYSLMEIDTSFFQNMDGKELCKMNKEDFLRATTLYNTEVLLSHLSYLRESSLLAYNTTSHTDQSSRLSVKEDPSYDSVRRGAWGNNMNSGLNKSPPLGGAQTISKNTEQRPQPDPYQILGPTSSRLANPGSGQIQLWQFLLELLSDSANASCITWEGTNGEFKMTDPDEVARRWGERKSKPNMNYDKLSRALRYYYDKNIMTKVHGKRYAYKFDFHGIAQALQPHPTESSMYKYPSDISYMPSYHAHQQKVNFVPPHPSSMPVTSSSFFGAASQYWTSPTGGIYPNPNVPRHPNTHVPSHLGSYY
# Outline: (§1)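 In yeast, human transcription factors were expressed with a GST fusion, then pulled down on glutathione beads and given DNA barcodes. Pooled with a tag-only sample, they were exposed to 200 nmole of a 16-mer random double-stranded DNA library (Tris/NaCl/DTT/glycerol buffer, room temperature, 30 min), washed, crosslinked with 0.1% formaldehyde, proximity-ligated using BsaI/T4 ligase for 1 h at 37 °C, PCR-amplified and read on an Illumina NextSeq500. Each hexamer's frequency of reads for a factor, divided by the matching frequency for the tag-only sample, gives the binding signal.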
# ELK1 = biological target: T2, ELK1 (Homo sapiens, UniProt P19419 1-428); details: protein: recombinant; tags: N-terminal GST; dsDNA, one strand shown
# T2 sequence: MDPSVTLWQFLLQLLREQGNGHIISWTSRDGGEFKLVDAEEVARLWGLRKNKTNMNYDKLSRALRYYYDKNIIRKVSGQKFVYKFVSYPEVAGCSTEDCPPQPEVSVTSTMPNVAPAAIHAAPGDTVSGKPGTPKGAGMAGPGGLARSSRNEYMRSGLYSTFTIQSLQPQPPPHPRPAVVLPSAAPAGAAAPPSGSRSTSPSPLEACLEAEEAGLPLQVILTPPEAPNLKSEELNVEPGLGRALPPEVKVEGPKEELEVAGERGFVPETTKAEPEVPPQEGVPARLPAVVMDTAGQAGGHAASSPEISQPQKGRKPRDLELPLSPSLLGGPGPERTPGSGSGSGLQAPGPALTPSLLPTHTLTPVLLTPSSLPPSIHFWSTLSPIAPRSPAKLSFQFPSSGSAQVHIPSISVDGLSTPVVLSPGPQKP
# Outline: as §1
# GABPA = biological target: T3, GABPA (Homo sapiens, UniProt Q06546 1-454); details: protein: recombinant; tags: N-terminal GST; dsDNA, one strand shown
# T3 sequence: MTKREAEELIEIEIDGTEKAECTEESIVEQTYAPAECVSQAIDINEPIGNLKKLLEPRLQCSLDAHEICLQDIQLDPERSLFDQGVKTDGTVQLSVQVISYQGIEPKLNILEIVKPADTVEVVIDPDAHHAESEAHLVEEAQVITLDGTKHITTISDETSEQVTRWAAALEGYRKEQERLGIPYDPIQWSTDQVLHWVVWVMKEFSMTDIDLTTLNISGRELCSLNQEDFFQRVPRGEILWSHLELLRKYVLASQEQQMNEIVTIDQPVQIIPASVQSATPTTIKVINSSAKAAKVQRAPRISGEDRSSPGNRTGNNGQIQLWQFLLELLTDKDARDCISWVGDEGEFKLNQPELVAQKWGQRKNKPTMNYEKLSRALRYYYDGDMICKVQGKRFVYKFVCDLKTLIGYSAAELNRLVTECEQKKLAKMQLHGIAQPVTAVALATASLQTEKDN
# Outline: as §1
# ERG = biological target: T4, ERG (Homo sapiens, UniProt P11308 1-479); details: protein: recombinant; tags: N-terminal GST; dsDNA, one strand shown
# T4 sequence: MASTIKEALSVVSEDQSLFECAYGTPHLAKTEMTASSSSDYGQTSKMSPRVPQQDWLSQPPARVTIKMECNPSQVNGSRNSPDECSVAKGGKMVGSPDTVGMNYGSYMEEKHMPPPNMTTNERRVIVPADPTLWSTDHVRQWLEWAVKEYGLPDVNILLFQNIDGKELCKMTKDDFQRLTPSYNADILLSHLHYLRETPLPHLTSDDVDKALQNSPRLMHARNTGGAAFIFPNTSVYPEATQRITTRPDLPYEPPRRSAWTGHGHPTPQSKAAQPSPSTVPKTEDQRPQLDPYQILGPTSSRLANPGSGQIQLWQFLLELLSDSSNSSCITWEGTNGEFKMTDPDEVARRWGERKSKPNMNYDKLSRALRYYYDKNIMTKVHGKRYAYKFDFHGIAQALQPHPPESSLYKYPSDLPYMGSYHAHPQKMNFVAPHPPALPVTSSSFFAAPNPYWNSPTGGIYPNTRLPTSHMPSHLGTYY
# Outline: as §1
# ELF1 = ELF1 (Homo sapiens, UniProt P32519 1-619); details: protein: recombinant; tags: N-terminal GST; dsDNA, one strand shown
# Outline: as §1
# EHF = biological target: T5, EHF (Homo sapiens, UniProt Q9NZC4 1-300); details: protein: recombinant; tags: N-terminal GST; dsDNA, one strand shown
# T5 sequence: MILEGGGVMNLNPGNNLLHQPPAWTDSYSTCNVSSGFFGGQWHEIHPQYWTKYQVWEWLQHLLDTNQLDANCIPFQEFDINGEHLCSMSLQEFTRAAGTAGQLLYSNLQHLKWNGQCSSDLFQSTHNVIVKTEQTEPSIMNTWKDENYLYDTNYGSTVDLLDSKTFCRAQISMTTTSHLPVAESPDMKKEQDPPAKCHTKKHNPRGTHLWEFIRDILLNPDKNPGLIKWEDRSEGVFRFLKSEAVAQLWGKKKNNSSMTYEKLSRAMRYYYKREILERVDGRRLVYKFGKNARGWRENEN
# Outline: as §1
# SPI1 = SPI1 (Homo sapiens, UniProt P17947 1-270); details: protein: recombinant; tags: N-terminal GST; dsDNA, one strand shown
# Outline: as §1
# SPIB = SPIB (Homo sapiens, UniProt Q01892 1-262); details: protein: recombinant; tags: N-terminal GST; dsDNA, one strand shown
# Outline: as §1
# ELK3 = biological target: T6, ELK3 (Homo sapiens, UniProt P41970 1-407); details: protein: recombinant; tags: N-terminal GST; dsDNA, one strand shown
# T6 sequence: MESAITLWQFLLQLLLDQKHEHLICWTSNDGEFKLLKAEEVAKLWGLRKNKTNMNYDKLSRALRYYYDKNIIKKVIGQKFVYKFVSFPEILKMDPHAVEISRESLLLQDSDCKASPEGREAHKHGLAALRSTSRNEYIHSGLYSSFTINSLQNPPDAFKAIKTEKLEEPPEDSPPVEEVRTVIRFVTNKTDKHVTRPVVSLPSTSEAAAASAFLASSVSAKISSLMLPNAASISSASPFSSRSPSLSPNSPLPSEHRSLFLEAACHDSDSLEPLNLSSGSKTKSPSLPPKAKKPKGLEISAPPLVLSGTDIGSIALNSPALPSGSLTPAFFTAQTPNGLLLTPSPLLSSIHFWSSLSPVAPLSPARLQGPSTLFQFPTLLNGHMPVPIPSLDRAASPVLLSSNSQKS
# Outline: as §1
# FEV = biological target: T7, FEV (Homo sapiens, UniProt Q99581 1-238); details: protein: recombinant; tags: N-terminal GST; dsDNA, one strand shown
# T7 sequence: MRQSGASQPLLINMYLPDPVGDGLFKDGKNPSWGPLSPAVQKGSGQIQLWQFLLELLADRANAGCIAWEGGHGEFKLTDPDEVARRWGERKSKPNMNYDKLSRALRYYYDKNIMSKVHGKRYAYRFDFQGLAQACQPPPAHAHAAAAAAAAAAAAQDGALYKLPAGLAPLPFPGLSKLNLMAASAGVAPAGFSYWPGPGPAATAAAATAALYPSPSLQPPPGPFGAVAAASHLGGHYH
# Outline: as §1
# ETV5 = ETV5 (Homo sapiens, UniProt P41161 1-510); details: protein: recombinant; tags: N-terminal GST; dsDNA, one strand shown
# Outline: as §1
# HSF1 = HSF1 (Homo sapiens, UniProt Q00613 1-529); details: protein: recombinant; tags: N-terminal GST; chain copies: 3; dsDNA, one strand shown
# Outline: as §1
# SPIC = biological target: T8, SPIC (Homo sapiens, UniProt Q8N5J4 1-248); details: protein: recombinant; tags: N-terminal GST; dsDNA, one strand shown
# T8 sequence: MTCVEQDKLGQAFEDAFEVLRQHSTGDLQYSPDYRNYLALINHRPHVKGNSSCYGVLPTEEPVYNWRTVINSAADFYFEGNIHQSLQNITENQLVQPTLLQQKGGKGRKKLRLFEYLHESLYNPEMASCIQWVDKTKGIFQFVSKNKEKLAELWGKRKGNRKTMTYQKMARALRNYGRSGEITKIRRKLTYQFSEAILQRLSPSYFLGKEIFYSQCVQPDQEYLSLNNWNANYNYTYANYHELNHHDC
# Outline: as §1
# ELF4 = ELF4 (Homo sapiens, UniProt Q99607 1-663); details: protein: recombinant; tags: N-terminal GST; dsDNA, one strand shown
# Outline: as §1
# ELK4 = biological target: T9, ELK4 (Homo sapiens, UniProt P28324-2 1-405); details: protein: recombinant; tags: N-terminal GST; dsDNA, one strand shown
# T9 sequence: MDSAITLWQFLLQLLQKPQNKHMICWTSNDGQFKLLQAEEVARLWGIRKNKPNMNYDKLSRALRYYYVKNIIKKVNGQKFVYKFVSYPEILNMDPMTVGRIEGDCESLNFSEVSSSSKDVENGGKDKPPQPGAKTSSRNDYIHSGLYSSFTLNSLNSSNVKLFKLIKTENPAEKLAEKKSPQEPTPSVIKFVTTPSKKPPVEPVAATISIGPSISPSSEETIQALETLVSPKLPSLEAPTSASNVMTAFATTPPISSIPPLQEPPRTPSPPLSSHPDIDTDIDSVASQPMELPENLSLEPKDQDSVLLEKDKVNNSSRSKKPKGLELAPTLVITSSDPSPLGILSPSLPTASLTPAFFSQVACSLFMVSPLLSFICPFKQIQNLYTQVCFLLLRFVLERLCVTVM
# Outline: as §1
# ETV2 = biological target: T10, ETV2 (Homo sapiens, UniProt O00321 1-342); details: protein: recombinant; tags: N-terminal GST; dsDNA, one strand shown
# T10 sequence: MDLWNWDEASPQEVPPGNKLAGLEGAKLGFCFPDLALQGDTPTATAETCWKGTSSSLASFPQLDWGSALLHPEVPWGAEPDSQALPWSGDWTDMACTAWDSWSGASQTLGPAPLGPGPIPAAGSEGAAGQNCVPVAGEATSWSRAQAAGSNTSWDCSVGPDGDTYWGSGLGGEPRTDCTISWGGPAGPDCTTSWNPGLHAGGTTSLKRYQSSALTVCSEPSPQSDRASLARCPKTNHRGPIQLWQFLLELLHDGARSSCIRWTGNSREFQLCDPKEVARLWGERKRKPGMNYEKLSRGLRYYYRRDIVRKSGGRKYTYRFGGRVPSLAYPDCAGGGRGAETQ
# Outline: as §1
# ELF3 = biological target: T11, ELF3 (Homo sapiens, UniProt P78545 1-371); details: protein: recombinant; tags: N-terminal GST; dsDNA, one strand shown
# T11 sequence: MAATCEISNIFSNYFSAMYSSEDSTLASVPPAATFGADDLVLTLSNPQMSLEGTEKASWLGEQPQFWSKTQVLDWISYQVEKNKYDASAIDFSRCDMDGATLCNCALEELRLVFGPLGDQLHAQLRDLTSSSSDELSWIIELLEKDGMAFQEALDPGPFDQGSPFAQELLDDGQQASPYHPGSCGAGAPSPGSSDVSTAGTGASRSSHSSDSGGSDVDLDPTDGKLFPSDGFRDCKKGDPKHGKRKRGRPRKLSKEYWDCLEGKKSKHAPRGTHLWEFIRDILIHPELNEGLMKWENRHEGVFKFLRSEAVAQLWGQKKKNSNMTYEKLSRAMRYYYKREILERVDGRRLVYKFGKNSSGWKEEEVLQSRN
# Outline: as §1
# ETV1 = ETV1 (Homo sapiens, UniProt P50549 1-477); details: protein: recombinant; tags: N-terminal GST; dsDNA, one strand shown
# Outline: as §1
# Sequence of HSF1 (Q00613 whole entry): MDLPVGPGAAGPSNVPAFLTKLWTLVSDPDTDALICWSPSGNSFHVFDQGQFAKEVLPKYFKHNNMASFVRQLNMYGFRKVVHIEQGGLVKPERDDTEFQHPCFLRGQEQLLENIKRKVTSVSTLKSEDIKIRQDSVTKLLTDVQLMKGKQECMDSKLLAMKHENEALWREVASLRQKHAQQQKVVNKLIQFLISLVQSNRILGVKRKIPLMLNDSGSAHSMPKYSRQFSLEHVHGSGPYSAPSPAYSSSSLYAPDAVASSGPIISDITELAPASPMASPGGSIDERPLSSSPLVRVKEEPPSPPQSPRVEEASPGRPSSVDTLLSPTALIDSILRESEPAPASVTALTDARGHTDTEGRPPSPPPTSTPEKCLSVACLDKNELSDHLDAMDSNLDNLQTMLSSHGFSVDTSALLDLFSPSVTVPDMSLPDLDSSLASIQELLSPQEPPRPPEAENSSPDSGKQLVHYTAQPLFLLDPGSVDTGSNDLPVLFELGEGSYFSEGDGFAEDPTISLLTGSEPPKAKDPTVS
# Sequence of ETV5 (P41161 whole entry): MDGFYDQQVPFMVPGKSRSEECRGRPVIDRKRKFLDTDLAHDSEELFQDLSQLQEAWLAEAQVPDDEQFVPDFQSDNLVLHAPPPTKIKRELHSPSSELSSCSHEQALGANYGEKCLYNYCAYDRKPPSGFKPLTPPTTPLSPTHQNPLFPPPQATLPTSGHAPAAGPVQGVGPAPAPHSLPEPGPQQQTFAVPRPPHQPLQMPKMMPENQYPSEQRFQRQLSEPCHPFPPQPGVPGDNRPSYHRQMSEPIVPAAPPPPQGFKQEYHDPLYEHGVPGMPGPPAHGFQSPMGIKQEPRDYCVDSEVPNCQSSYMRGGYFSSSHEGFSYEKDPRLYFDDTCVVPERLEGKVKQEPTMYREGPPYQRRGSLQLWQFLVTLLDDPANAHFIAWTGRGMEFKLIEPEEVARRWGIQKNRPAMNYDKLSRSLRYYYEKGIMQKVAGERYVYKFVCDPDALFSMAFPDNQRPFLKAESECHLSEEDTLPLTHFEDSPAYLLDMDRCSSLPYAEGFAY
# Sequence of ELF1 (P32519 whole entry): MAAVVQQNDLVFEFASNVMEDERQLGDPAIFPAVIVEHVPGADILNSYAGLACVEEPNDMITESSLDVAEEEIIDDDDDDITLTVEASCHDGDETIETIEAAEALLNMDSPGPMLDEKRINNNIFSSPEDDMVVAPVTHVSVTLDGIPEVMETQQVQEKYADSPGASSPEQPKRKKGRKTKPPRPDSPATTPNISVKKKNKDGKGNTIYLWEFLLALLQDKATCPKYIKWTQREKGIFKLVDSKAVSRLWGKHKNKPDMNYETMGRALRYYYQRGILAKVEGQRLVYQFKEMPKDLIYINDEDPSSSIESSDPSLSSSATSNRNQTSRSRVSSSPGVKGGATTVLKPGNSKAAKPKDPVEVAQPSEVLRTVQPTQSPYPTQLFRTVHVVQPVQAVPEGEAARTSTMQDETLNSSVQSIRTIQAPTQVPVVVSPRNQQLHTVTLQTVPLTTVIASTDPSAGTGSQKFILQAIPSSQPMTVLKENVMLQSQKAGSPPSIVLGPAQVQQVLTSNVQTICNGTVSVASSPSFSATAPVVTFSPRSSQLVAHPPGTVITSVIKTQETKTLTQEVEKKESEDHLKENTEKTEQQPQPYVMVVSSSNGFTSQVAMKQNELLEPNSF
# Sequence of ELF4 (Q99607 whole entry): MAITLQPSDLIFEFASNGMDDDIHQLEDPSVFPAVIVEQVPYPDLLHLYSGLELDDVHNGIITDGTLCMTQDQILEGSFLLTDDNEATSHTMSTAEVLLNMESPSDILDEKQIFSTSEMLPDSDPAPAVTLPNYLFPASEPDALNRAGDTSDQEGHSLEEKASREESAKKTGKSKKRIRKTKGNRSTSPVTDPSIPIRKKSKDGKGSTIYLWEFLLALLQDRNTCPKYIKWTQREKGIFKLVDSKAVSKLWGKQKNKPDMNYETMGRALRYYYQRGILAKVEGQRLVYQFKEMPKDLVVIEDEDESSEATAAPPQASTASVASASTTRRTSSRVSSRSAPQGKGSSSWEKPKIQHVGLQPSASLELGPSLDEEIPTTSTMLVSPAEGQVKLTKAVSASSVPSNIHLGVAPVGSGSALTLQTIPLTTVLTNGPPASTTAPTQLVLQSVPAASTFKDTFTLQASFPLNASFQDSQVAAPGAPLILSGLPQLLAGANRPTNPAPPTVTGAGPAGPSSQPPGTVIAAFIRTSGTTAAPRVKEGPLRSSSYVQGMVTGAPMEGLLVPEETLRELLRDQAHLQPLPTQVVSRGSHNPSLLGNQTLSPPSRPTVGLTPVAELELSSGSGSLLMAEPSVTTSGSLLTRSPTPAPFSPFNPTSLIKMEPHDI
# Sequence of SPIB (Q01892 whole entry): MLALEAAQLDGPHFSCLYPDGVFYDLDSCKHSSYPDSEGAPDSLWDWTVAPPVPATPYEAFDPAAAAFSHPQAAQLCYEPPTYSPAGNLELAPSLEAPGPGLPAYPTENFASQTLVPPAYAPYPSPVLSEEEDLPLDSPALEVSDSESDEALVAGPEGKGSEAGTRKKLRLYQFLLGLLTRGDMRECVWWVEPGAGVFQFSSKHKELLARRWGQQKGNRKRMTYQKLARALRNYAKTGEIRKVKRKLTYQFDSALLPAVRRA
# Sequence of ETV1 (P50549 whole entry): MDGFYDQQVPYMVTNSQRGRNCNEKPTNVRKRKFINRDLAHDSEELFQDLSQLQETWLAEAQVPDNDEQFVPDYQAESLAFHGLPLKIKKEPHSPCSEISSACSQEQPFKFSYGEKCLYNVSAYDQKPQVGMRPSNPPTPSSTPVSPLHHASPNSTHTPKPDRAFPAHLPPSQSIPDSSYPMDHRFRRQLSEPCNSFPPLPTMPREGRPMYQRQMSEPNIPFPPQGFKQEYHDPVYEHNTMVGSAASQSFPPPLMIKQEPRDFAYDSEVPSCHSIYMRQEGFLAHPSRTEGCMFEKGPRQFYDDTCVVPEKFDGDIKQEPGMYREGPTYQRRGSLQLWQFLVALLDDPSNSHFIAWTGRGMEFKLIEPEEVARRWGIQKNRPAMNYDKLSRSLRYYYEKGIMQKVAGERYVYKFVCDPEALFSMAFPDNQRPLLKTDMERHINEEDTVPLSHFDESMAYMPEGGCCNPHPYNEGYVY
sequence,measurement,setting,value
CACTGC,binding signal,FLI1,"1.45 fold enrichment (6-mer frequency, TF over GST control)"
same,binding signal,ELK1,"1.46 fold enrichment (6-mer frequency, TF over GST control)"
same,binding signal,GABPA,"1.32 fold enrichment (6-mer frequency, TF over GST control)"
same,binding signal,ERG,"1.41 fold enrichment (6-mer frequency, TF over GST control)"
same,binding signal,ELF1,"1.44 fold enrichment (6-mer frequency, TF over GST control)"
same,binding signal,EHF,"1.58 fold enrichment (6-mer frequency, TF over GST control)"
same,binding signal,SPI1,"1.38 fold enrichment (6-mer frequency, TF over GST control)"
same,binding signal,SPIB,"1.44 fold enrichment (6-mer frequency, TF over GST control)"
same,binding signal,ELK3,"1.51 fold enrichment (6-mer frequency, TF over GST control)"
same,binding signal,FEV,"1.38 fold enrichment (6-mer frequency, TF over GST control)"
same,binding signal,ETV5,"1.37 fold enrichment (6-mer frequency, TF over GST control)"
same,binding signal,HSF1,"1.04 fold enrichment (6-mer frequency, TF over GST control)"
same,binding signal,SPIC,"1.46 fold enrichment (6-mer frequency, TF over GST control)"
same,binding signal,ELF4,"1.32 fold enrichment (6-mer frequency, TF over GST control)"
same,binding signal,ELK4,"1.43 fold enrichment (6-mer frequency, TF over GST control)"
same,binding signal,ETV2,"1.28 fold enrichment (6-mer frequency, TF over GST control)"
same,binding signal,ELF3,"1.15 fold enrichment (6-mer frequency, TF over GST control)"
same,binding signal,ETV1,"1.36 fold enrichment (6-mer frequency, TF over GST control)"
